From PubChem BioAssay AID449762 (Southern Research Specialized Biocontainment Screening …, 2010)
Hit rate of the full screen: of about 330,000 compounds, about 1,900 (0.58%) were called active. About 4% were inconclusive and are not listed. Rule as the data show it: inconclusive = inhibition above about 70% without an active follow-up result; inactive = below that. Only a sample is shown. Potency and affinity values are given separately.

Assay: M. tuberculosis growth inhibition, HTS (AID 449762);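 also: bacterial growth assessed after seven days of incubation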
Conditions: M. tuberculosis H37Rv growth inhibition, 7H9 media; at 25 µM; stronger effect = higher value

Row | Structure (SMILES) | inhibition
1 | CC(C)CNC(=O)c1c(N)n(/N=C/c2ccccn2)c2nc3ccccc3nc12 | 4.33% (inactive)
2 | CCC(C)NC(=O)c1c(N)n(/N=C/c2cccnc2)c2nc3ccccc3nc12 (configuration not stated) | 27.8% (inactive)
3 | COc1ccc(/C=C/C(=O)Nc2ccccc2Cl)cc1S(=O)(=O)N1CCOCC1 | -10.4% (inactive)
4 | COc1ccc(Cn2nnnc2CN2CCc3ccccc32)cc1 | 1.54% (inactive)
5 | CC(OC(=O)c1snc(C(=O)NC2CCCCC2)c1N)C(=O)NC1CCCCC1 (configuration not stated) | -2.81% (inactive)
6 | O=C(COC(=O)c1nsc(Cl)c1Cl)NC1CCCCC1 | 0.77% (inactive)
7 | c1ccc(-c2nc3cccnc3nc2-c2ccccc2)cc1 | -12.8% (inactive)
8 | Nc1c(-c2ccccc2)nc(Cl)nc1-c1ccccc1 | 15.6% (inactive)
9 | COc1ccc(S(=O)(=O)NCC(=O)N(CC(=O)NCC2CCCO2)Cc2ccccc2)cc1 (configuration not stated) | -4.12% (inactive)
10 | COc1ccc(CCNC(=O)C(=O)NCc2ccc(C(C)C)cc2)cc1OC | -15.8% (inactive)
11 | COc1ccc(NC(=O)CN2C(=O)NC(c3ccccc3)(c3ccccc3)C2=O)cc1 | -1.71% (inactive)
12 | COc1ccc(C2(c3ccc(OC)cc3)NC(=O)N(CC(=O)Nc3ccc(C(N)=O)cc3)C2=O)cc1 | -7.66% (inactive)
13 | CC(C)CCc1noc(CN(CC2CCC2)CC2CCCO2)n1 (configuration not stated) | -1.94% (inactive)
14 | O=C(COC(=O)Cc1ccc(S(=O)(=O)N2CCOCC2)s1)Nc1ccc([N+](=O)[O-])cc1 | -2.45% (inactive)
15 | Cc1ccc(CNC(=O)c2ccc(N3CCC4(CC3)CC(c3ccccc3)=NO4)c(NC(=O)c3ccc(Cl)c([N+](=O)[O-])c3)c2)cc1 | -10.7% (inactive)
16 | Cc1cccc(NC(=O)CCN2C(=O)c3cccc([N+](=O)[O-])c3C2=O)c1 | -5.47% (inactive)
17 | Cc1ccc(NC(=O)CCN2C(=O)c3cccc([N+](=O)[O-])c3C2=O)c(Br)c1 | 7.28% (inactive)
18 | O=C(CN1C(=O)COc2ccccc21)c1cccc(Cl)c1 | 1.54% (inactive)
19 | CCCCN=C1CC(C)(C)CC(=O)/C1=C(/O)CCC | -2.63% (inactive)
20 | CCCN=C1CC(C)(C)CC(=O)/C1=C(/O)CCC | -3.03% (inactive)
21 | CC(=O)Nc1ccc(C(=O)NNC(=O)C2CC2)cc1 | -9.13% (inactive)
22 | O=[N+]([O-])c1cccc2c([N+](=O)[O-])cccc12 | 9.13% (inactive)
23 | Cc1ccccc1[N+](=O)[O-] | -10.8% (inactive)

Row | Structure (SMILES) | inhibition
24 | COc1cccc(CN(C)CC(=O)NCc2ccc(C)cc2)c1 | 7.23% (inactive)
25 | NNC(=O)CN1C(c2ccc(Cl)cc2)=Nc2ccc(Br)cc2C1c1ccccc1 (configuration not stated) | 0.4% (inactive)
26 | COC(=O)CN1C(c2ccccc2)=Nc2ccc(Cl)cc2C1c1ccccc1 (configuration not stated) | 55.5% (inactive)
27 | CCCCCC(=O)Nc1cccc(C2=NOC3(C2)C[C@@H](C(N)=O)N(C(=O)c2ccc(Cl)cc2)C3)c1 (some centres not stated) | -9.42% (inactive)
28 | COc1ccc2nc(NC(=O)C3CCN(S(=O)(=O)c4cccs4)CC3)sc2c1 | -5.35% (inactive)
29 | CCOc1ccc2nc(NC(=O)C3CCCN(S(=O)(=O)c4cccs4)C3)sc2c1 (configuration not stated) | 58.9% (inactive)
30 | O=C(NCC1CCCN1S(=O)(=O)c1cccs1)C(=O)Nc1cccc(F)c1 (configuration not stated) | -3.47% (inactive)
31 | CC(C)Cc1nc(SCC(=O)N2CCCC2)c2c(=O)n(C)c(=O)n(C)c2n1 | 5.69% (inactive)
32 | CC(=O)NCc1cc(-c2ccc(Cl)cc2)no1 | -6.41% (inactive)
33 | O=S(=O)(NCc1cc(-c2ccc(Cl)cc2)no1)c1ccc(Cl)cc1 | -3.48% (inactive)
34 | COc1ccc(C2CC(C)=NN2C=O)cc1OC (configuration not stated) | -23.4% (inactive)
35 | O=C(c1cc(COc2ccc(-n3cncn3)cc2)on1)N1CCCC1 | 2.05% (inactive)
36 | C=CCC1(CC=C)CCCN1C(=O)c1cc(COc2ccc(F)c(F)c2)on1 | 11.7% (inactive)
37 | COc1ccccc1C1=NOC(C)(c2nnc(Cc3ccccc3)o2)C1 (configuration not stated) | -2.16% (inactive)
38 | Cc1ccc2oc(=O)c3cnn(CC(=O)N(CCN(C)C)Cc4ccco4)c3c2c1 | -9.56% (inactive)
39 | Cn1c(SCC(=O)NCC2CCCO2)ncc(C(=O)Nc2ccc(F)cc2)c1=O (configuration not stated) | 67.5% (inactive)
40 | Cn1c(SCC(=O)NCC2CCCO2)ncc(C(=O)Nc2ccccc2)c1=O (configuration not stated) | 54.1% (inactive)
41 | COC(=O)c1ccc2c(=O)[nH]c(CCl)nc2c1 | 37.7% (inactive)
42 | COC(=O)c1ccc2c(=O)[nH]c(CSc3nc(-c4ccc(F)cc4)cs3)nc2c1 | -1.24% (inactive)
43 | COc1cc(OC)c(-c2nc3c[n+](CC(=O)c4ccccc4)ccc3n2C)cc1OC | -1.07% (inactive)
44 | COc1cc(-c2nc3c[n+](CC(=O)c4ccccc4)ccc3n2C)cc(OC)c1OC | 3.76% (inactive)
45 | Cc1ccc(-c2nc3ncccn3c2Nc2ccc3c(c2)OCCO3)o1 | 3.72% (inactive)
46 | Cc1ccc(-c2nc3ncccn3c2Nc2ccc3c(c2)OCO3)o1 | 3.61% (inactive)

Row | Structure (SMILES) | inhibition
47 | CCOc1ccc(NS(=O)(=O)c2cc(C(=O)N3CCCC3)ccc2Cl)cc1 | 5.65% (inactive)
48 | Cc1ccc(NC(=O)c2ccc(OCC3CCCO3)cc2)nc1 (configuration not stated) | 16.9% (inactive)
49 | Oc1ccc(C[C@@H]2CNCCN2CC2CCCCC2)cc1 | -3.4% (inactive)
50 | Oc1ccc(C[C@H]2CNCCN2CC2CCCCC2)cc1 | 7.27% (inactive)
51 | CCOC(=O)c1cc(-c2ccc3c(c2)OCCO3)n[nH]1 | -1.75% (inactive)
52 | OCCN(CCCn1c(-c2ccncc2)nc2ccccc21)c1nc(CN2CCCCC2)cs1 | -3.74% (inactive)
53 | O=C(NNc1cc(N2CCOCC2)nc(N2CCOCC2)n1)c1ccc(Cl)c(Cl)c1 | -10.6% (inactive)
54 | CC(C)(C)c1ccc(C(=O)NNc2cc(N3CCOCC3)nc(N3CCOCC3)n2)cc1 | 1.03% (inactive)
55 | O=C(CSc1nc2cc(Cl)ccc2o1)N1CCOCC1 | 0.49% (inactive)
56 | CCN1CCN(Cc2ccc(NC(=O)c3cc(NC(=O)c4ccc5n[nH]nc5c4)cc(OC)c3)cc2C(F)(F)F)CC1 | 12.9% (inactive)
57 | CCN1CCN(Cc2ccc(NC(=O)c3cc(NC(=O)c4ccno4)cc(OC)c3)cc2C(F)(F)F)CC1 | 66.3% (inactive)
58 | CC(=O)NCCC(=O)Nc1cccc(S(=O)(=O)N(C)c2ccccc2)c1 | -0.05% (inactive)
59 | Cc1ccccc1OCC(=O)N/N=C/c1ccccn1 | -4.77% (inactive)
60 | O=C(NC1(C(F)(F)F)NC(=O)N(C2CCCCC2)C1=O)C1CC1 (configuration not stated) | -5.69% (inactive)
61 | CCOC(=O)c1c(C)[nH]c(N=Nc2cc(C(=O)O)cc(C(=O)O)c2)c1C | -2.43% (inactive)
62 | CCOC(=O)c1c(C)[nH]c(N=Nc2cccc(C)c2)c1C | 15.8% (inactive)
63 | COc1ccc(N2C(=O)/C(=C/c3cc(C)n(-c4ccc(C)cn4)c3C)C(=O)NC2=S)c(OC)c1 | 3.48% (inactive)
64 | COc1ccc(/C=N/OCC(=O)Nc2cc(C)on2)cc1OC | -6.14% (inactive)
65 | COc1cc(/C=N/OCC(=O)Nc2cc(C)on2)ccc1OCc1ccccc1 | -2.24% (inactive)
66 | Cc1cc(NC(=O)C(Cl)(Cl)Cl)no1 | -0.63% (inactive)
67 | CSCC(=O)Nc1cc(C)on1 | 7.76% (inactive)
68 | CCCn1c(SCC(=O)Nc2ccccc2N2CCOCC2)nc2c1c(=O)n(C)c(=O)n2C | -9.47% (inactive)
69 | CN(CCOc1ccc(Cl)cc1)C(=O)C1CCN(C(=O)c2ccc(F)cc2)CC1 | -0.37% (inactive)

Row | Structure (SMILES) | inhibition
70 | CCC(NC(=O)c1cc(COc2cncc(Cl)c2)on1)c1ccncc1 (configuration not stated) | 4.32% (inactive)
71 | CCC(NC(=O)c1cc(COc2cncc(Cl)c2)on1)c1ccc(C)cc1 (configuration not stated) | 27.5% (inactive)
72 | COc1cccc(NC(=O)CN(C)C(=O)c2ccccc2Sc2ccccc2C#N)c1 | -24% (inactive)
73 | CCOC(=O)c1cc(NC(=O)c2ccccc2)c(=O)n2c1oc1ccccc12 | -3% (inactive)
74 | Oc1c(C(c2ccccn2)N2CCCCC2)cc(Cl)c2cccnc12 (configuration not stated) | 3% (inactive)
75 | Oc1c(C(c2cccs2)N2CCN(c3ccccc3)CC2)ccc2cccnc12 (configuration not stated) | 30.5% (inactive)
76 | COC(=O)Cc1ccc(NC(=S)N2CCC(Cc3ccccc3)CC2)cc1 | 6.07% (inactive)
77 | O=C(C1=C[C@H](c2coc3ccccc3c2=O)C[C@H](OCCCCO)O1)N1CCN(Cc2ccccc2)CC1 | 39.2% (inactive)
78 | CC(CC(=O)Nc1ccc(F)c([N+](=O)[O-])c1)c1ccccc1 (configuration not stated) | -6.24% (inactive)
79 | CC(CC(=O)Nc1cc([N+](=O)[O-])ccc1Cl)c1ccccc1 (configuration not stated) | 3.48% (inactive)
80 | CSCC[C@H](NC(=O)C1CCN(S(=O)(=O)c2ccc(C)cc2)CC1)C(=O)NCC1CCCO1 (some centres not stated) | -8.31% (inactive)
81 | Cc1occc1-c1nnc(SCc2nnc(-c3ccc(Cl)cc3)o2)n1C | -6.71% (inactive)
82 | C[C@@H]1C[C@H]2[C@@H]3CCC4=CC(=O)C=C[C@]4(C)[C@@]3(F)[C@@H](O)C[C@]2(C)[C@H]1C(=O)CO | 18.9% (inactive)
83 | Cc1cccc(C)c1NC(=O)Cn1nnc(-c2ccc(CN3CCC(C)CC3)cc2)n1 | 5.96% (inactive)
84 | COC(=O)N/N=C\c1ccccc1OC/C=C/c1ccccc1 | 7.83% (inactive)
85 | CCOc1ccc(-c2cc(C)[n+](CCN3CCOCC3)c(-c3ccc(OCC)cc3)c2)cc1 | 12.3% (inactive)
86 | CCOc1ccc(-c2cc(C)[n+](CCO)c(-c3ccc(OCC)cc3)c2)cc1 | 4.23% (inactive)
87 | COC(=O)/C(=C/Nc1ccccc1)[N+](=O)[O-] | -4.18% (inactive)
88 | Cc1ccc(NC(=O)CS(=O)CC(=O)N(CC(=O)NC2CCCC2)c2ccc3c(c2)OCCO3)cc1 (configuration not stated) | -4.13% (inactive)
89 | CCn1c2ccccc2c2cc(CN3CCN(S(C)(=O)=O)CC3)ccc21 | 7.91% (inactive)
90 | CCn1c2ccccc2c2cc(CN3CCN(S(=O)(=O)CC)CC3)ccc21 | 10.3% (inactive)
91 | COc1ccc(CNCc2ccc3ccccc3c2)c(OC)c1 | 12.2% (inactive)
92 | COc1cccc(CNCc2ccc(OC)cc2OC)c1 | 1.71% (inactive)
